Results published in PubChem BioAssay AID1159580 (chemical genetic matrix, 2015).
Values joined by “and” are separate entries in the source; they are usually repeats but may differ in a detail not shown here. Equal values may be shown once. About 2,000 (36%) of roughly 5,500 compounds were called active. Another 18% or so got no clear call; they are omitted. Rule as the data show it: active = normalized growth mostly below about 0.91 (no sharp cut-off); inconclusive = no clear call, values can overlap the other calls; inactive = mostly above about 0.92. The list shows a part of the results.

Assay: chemical genetic growth profiling, strain panel (AID 1159580);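 also: tested at 20 µM; growth read once vehicle control cultures reached saturation at 30 °C; 1 = growth at the plate median or of vehicle wells; lower values mean less growth of the strain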
Details: S. cerevisiae deletion strains, growth OD

Measured: normalized growth

CC(=O)Oc1ccc2c(c1OC(C)=O)OCC1(O)Cc3c(cc(OC(C)=O)c(OC(C)=O)c3OC(C)=O)C21 (configuration not stated)
inactive: locus YAL013W, strain DEP1, active compounds read low 1.02 | locus YAL021C, strain ccr4, active compounds read low 0.948 | locus YAL026C, strain drs2, active compounds read low 1.03 | locus YAL030W, strain snc1, active compounds read low 1.01 | locus YBL061C, strain skt5, active compounds read low 1.01 | locus YBR009C, strain hhf1, active compounds read low 1.01 | locus YBR021W, strain FUR4, active compounds read low 1.02 | locus YBR023C, strain chs3, active compounds read low 0.988 | locus YBR171W, strain sec66, active compounds read low 1.02 | locus YBR229C, strain ROT2, active compounds read low 1.01 | locus YBR231C, strain swc5, active compounds read low 0.975 | locus YBR279W, strain paf1, active compounds read low 0.99 | locus YCL011C, strain gbp2, active compounds read low 0.997 | locus YCL016C, strain dcc1, active compounds read low 0.982 | locus YCL029C, strain bik1, active compounds read low 0.978 | locus YCL061C, strain MRC1, active compounds read low 1 | locus YCL069W, strain vba3, active compounds read low 1.03 | locus YCR088W, strain abp1, active compounds read low 1.02 | locus YDL005C, strain med2, active compounds read low 1.01 | locus YDL035C, strain GPR1, active compounds read low 1.01 | locus YDL040C, strain nat1, active compounds read low 1.01 | locus YDL074C, strain BRE1, active compounds read low 0.973 | locus YDL101C, strain DUN1, active compounds read low 0.943 | locus YDL134C, strain PPH21, active compounds read low 0.997 | locus YDL185W, strain tfp1, active compounds read low 0.955 | locus YDL192W, strain arf1, active compounds read low 1.01 | locus YDR001C, strain nth1, active compounds read low 1.02 | locus YDR069C, strain doa4, active compounds read low 0.969 | locus YDR101C, strain arx1, active compounds read low 1.04 | locus YDR137W, strain rgp1, active compounds read low 1 | locus YDR159W, strain sac3, active compounds read low 1.06 | locus YDR162C, strain NBP2, active compounds read low 0.948 | locus YDR195W, strain ref2 1.01 | locus YDR297W, strain sur2, active compounds read low 1 | locus YDR318W, strain mcm21, active compounds read low 1.02 | locus YDR334W, strain swr1, active compounds read low 1.02 | locus YDR335W, strain msn5, active compounds read low 0.998 | locus YDR388W, active compounds read low 0.996 | locus YDR392W, strain spt3, active compounds read low 0.923 | locus YDR502C, strain sam2, active compounds read low 1 | locus YEL003W, strain gim4, active compounds read low 1 | locus YEL037C, strain rad23, active compounds read low 1.01 | locus YEL061C, strain CIN8 (second series), active compounds read low 1.01 | locus YER015W, strain faa2, active compounds read low 0.974 | locus YER016W, strain bim1, active compounds read low 1.02 | locus YER110C, active compounds read low 0.991 | locus YER111C, strain swi4, active compounds read low 0.999 | locus YER155C, strain BEM2 (second series), active compounds read low 1.02 | locus YER155C, strain BEM2, active compounds read low 1.02 | locus YER167W, strain BCK2, active compounds read low 1.01 | locus YFR010W, strain ubp6, active compounds read low 1.02 | locus YGL078C, strain dbp3, active compounds read low 0.983 | locus YGL086W, strain mad1, active compounds read low 0.986 | locus YGL167C, strain pmr1, active compounds read low 0.995 | locus YGL173C, strain kem1, active compounds read low 1.02 | locus YGL227W, strain vid30, active compounds read low 1.02 | locus YGL240W, strain doc1, active compounds read low 1.07 | locus YGL248W, strain PDE1, active compounds read low 0.965 | locus YGL253W, strain hxk2, active compounds read low 1.04 | locus YGR135W, strain pre9, active compounds read low 0.949 | locus YGR229C, strain SMI1, active compounds read low 1.07 | locus YGR252W, strain gcn5, active compounds read low 1.11 | locus YHR013C, strain ard1, active compounds read low 0.981 | locus YHR027C, strain rpn1, active compounds read low 1 | locus YHR030C, strain SLT2, active compounds read low 1.01 and 1.06 | locus YHR079C, strain IRE1 (second series), active compounds read low 0.987 | locus YHR079C, strain IRE1, active compounds read low 1.08 | locus YHR094C, strain hxt1, active compounds read low 1 | locus YHR129C, strain ARP1, active compounds read low 1.01 | locus YHR142W, strain chs7, active compounds read low 1 | locus YHR200W, strain rpn10, active compounds read low 0.983 | locus YIL066C, strain RNR3, active compounds read low 0.97 | locus YIL073C, strain SPO22, active compounds read low 0.794 | locus YIL125W, strain kgd1, active compounds read low 0.993 | locus YIR030C, strain dcg1, active compounds read low 0.986 | locus YJL092W, strain hpr5, active compounds read low 1.01 | locus YJL095W, strain BCK1 (second series), active compounds read low 1 | locus YJL095W, strain BCK1, active compounds read low 0.947 and 1.06 | locus YJL115W, strain asf1, active compounds read low 1.01 | locus YJL129C, strain trk1, active compounds read low 1.03 | locus YJL134W, strain LCB3, active compounds read low 1 | locus YJL154C, strain vps35, active compounds read low 1.01 | locus YJL164C, strain tpk1, active compounds read low 0.98 | locus YJL166W, strain qcr8, active compounds read low 1.01 | locus YJL168C, strain set2, active compounds read low 0.997 | locus YJL187C, strain SWE1 (second series), active compounds read low 0.873 | locus YJL187C, strain SWE1, active compounds read low 0.988 | locus YJR066W, strain TOR1, active compounds read low 1.04 | locus YKL009W, strain mrt4, active compounds read low 0.973 | locus YKL068W, active compounds read low 0.994 | locus YKL085W, strain MDH1 (second series), active compounds read low 0.976 | locus YKL085W, strain MDH1, active compounds read low 0.976 | locus YKL160W, strain elf1, active compounds read low 0.983 | locus YKL190W, strain CNB1, active compounds read low 0.987 | locus YKR001C, strain vps1, active compounds read low 1.04 | locus YKR026C, strain gcn3, active compounds read low 1.02 | locus YKR091W, strain srl3, active compounds read low 1.01 | locus YLL001W, strain dnm1, active compounds read low 0.978 | locus YLL026W, active compounds read low 1.01 | locus YLL041C, strain sdh2, active compounds read low 1.02 | locus YLR027C, strain aat2, active compounds read low 1.01 | locus YLR039C, strain RIC1, active compounds read low 1.06 | locus YLR058C, strain SHM2, active compounds read low 0.898 | locus YLR102C, strain apc9, active compounds read low 0.981 | locus YLR113W, strain HOG1, active compounds read low 1.04 | locus YLR221C, strain rsa3, active compounds read low 1.03 | locus YLR258W, strain gsy2, active compounds read low 1 | locus YLR262C, strain YPT6 (second series), active compounds read low 1 | locus YLR268W, strain sec22, active compounds read low 1.01 | locus YLR320W, strain mms22, active compounds read low 1.03 | locus YLR330W, strain CHS5, active compounds read low 1.02 | locus YLR342W, strain FKS1, active compounds read low 1 | locus YLR357W, strain rsc2, active compounds read low 1 | locus YLR370C, strain arc18, active compounds read low 1.01 | locus YLR371W, strain rom2, active compounds read low 0.997 | locus YLR384C, strain iki3, active compounds read low 1.01 | locus YLR418C, strain cdc73, active compounds read low 1.02 | locus YML016C, strain PPZ1, active compounds read low 0.972 | locus YML032C, strain rad52, active compounds read low 1 | locus YML120C, strain ndi1, active compounds read low 0.983 | locus YML124C, strain tub3, active compounds read low 0.988 | locus YMR058W, strain fet3, active compounds read low 1.02 | locus YMR078C, strain ctf18, active compounds read low 0.994 | locus YMR125W, strain sto1, active compounds read low 0.989 | locus YMR129W, active compounds read low 1.01 | locus YMR205C, strain PFK2, active compounds read low 0.974 | locus YMR223W, strain ubp8, active compounds read low 0.995 | locus YMR231W, strain pep5, active compounds read low 1.01 | locus YMR263W, strain SAP30, active compounds read low 1.01 | locus YMR307W, strain GAS1, active compounds read low 1.06 | locus YNL067W, strain RPL9B, active compounds read low 1.02 | locus YNL071W, strain lat1, active compounds read low 1 | locus YNL183C, strain NPR1, active compounds read low 1.03 | locus YNL209W, strain ssb2, active compounds read low 0.973 | locus YNL233W, strain BNI4, active compounds read low 1 | locus YNL248C, strain rpa49, active compounds read low 1.04 | locus YNL250W, strain rad50, active compounds read low 0.925 | locus YNL271C, strain bni1, active compounds read low 0.976 | locus YNL298W, strain CLA4, active compounds read low 1.01 | locus YNL307C, strain MCK1, active compounds read low 0.998 | locus YNL322C, strain KRE1 (second series), active compounds read low 1 | locus YNR049C, strain mso1, active compounds read low 1.03 | locus YNR052C, strain pop2, active compounds read low 0.988 | locus YOL006C, strain TOP1, active compounds read low 0.743 | locus YOL012C, strain htz1 0.406 | locus YOL147C, strain pex11, active compounds read low 0.999 | locus YOR001W, strain rrp6, active compounds read low 1.06 | locus YOR061W, strain CKA2, active compounds read low 0.981 | locus YOR069W, strain VPS5, active compounds read low 1 | locus YOR070C, strain gyp1, active compounds read low 1.01 | locus YOR080W, strain dia2, active compounds read low 1 | locus YOR083W, strain WHI5, active compounds read low 0.984 | locus YOR106W, strain vam3, active compounds read low 0.955 | locus YOR136W, strain idh2, active compounds read low 1.02 | locus YOR144C, strain elg1, active compounds read low 1 | locus YOR184W, strain ser1, active compounds read low 1.1 | locus YOR231W, strain MKK1, active compounds read low 1.08 | locus YOR265W, strain rbl2, active compounds read low 1.03 | locus YOR270C, strain vph1, active compounds read low 1.07 | locus YOR290C, strain snf2, active compounds read low 0.988 | locus YOR316C, strain cot1, active compounds read low 0.987 | locus YPL051W, strain arl3, active compounds read low 0.969 | locus YPL078C, strain atp4, active compounds read low 0.991 | locus YPL106C, strain sse1, active compounds read low 0.949 | locus YPL240C, strain hsp82, active compounds read low 1.01 | locus YPL241C, strain CIN2, active compounds read low 0.996 | locus YPL256C, strain CLN2, active compounds read low 1.05 | locus YPR119W, strain clb2, active compounds read low 0.996 | locus YPR141C, strain kar3, active compounds read low 0.989 | locus YPR163C, strain tif3, active compounds read low 1.01 | locus YPR167C, strain met16, active compounds read low 1.01 | strain wtn01, active compounds read low 0.992
